# PubChem BioAssay AID624134 (Broad Institute, 2012)
# Among all 1,600 compounds or so, about 1,100 (69%) were called active. So high a share suggests a set chosen from earlier hits. A selection follows. Potency and affinity values are given separately. Results filed as inconclusive are left out. A number with no mark means an inactive call.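 How the source made its calls: active means signal drop with fitted half-maximal concentration no higher than twice the top valid tested concentration; inconclusive means flat curve with 30 to 70% signal loss, or poor fit; inactive means the rest, including signal rises and flat curves within 30%.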
# Assay: loss of viability in HepG2 cells – cell-based, CellTiter-Glo, cherry-picked, cytotoxicity control for Shn3 inhibitor project, dose response (AID 624134);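 further: 0% = median of neutral control wells and -100% = median of positive control wells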
# Conditions: CellTiter-Glo ATP luminescence, 48 h; series mostly up to 35 µM; activity change, negative = cytotoxicity: at the top concentration
row,Compound,"activity change, negative = cytotoxicity"
1,CCCCCCCCCCOC(=O)Cn1c(COc2ccc(OC)cc2)[n+](C)c2ccccc21,-45.4%
2,CSc1cccc(NC(=O)N2CCCC(CNS(=O)(=O)Cc3ccccc3)C2)c1 (configuration not stated),2.73%
3,Cc1nc2ncnn2c(C)c1Cc1cccc(F)c1,9.15%
4,CC(C)=CCC/C(C)=C/CNC(=O)C[C@H]1C[C@H](C(=O)N2CCOCC2)[C@@]2(C)c3[nH]c4cc(CCC(=O)N(C)C)ccc4c3CCN2C1=O,-0.565%
5,O=C(Cn1cc(C(=O)C2CC2)c2ccccc21)Nc1ccccc1Cl,-7.27%
6,CCC(=O)c1cn(CC(=O)Nc2cccc(C)c2C)c2ccccc12,-5.31%
7,CCN(CC)C(=S)Sc1c(-c2ccccc2)c2cc(Cl)ccc2[nH]c1=O,-4.13%
8,O=C(Nc1ccc(S(=O)(=O)N2CCN(Cc3ccccc3)CC2)cc1)c1cnccn1,-11.4%
9,COc1ccc(C(=O)NNC(=O)c2cccc(S(=O)(=O)N3CCOCC3)c2)cc1,-5.14%
10,COc1ccc(NS(=O)(=O)c2ccc(NC(=O)C(CCSC)NC(N)=O)cc2)cc1 (configuration not stated),-10%
11,O=C(COC(=O)c1n[nH]c2ccccc12)Nc1ccc(S(=O)(=O)N2CCCC2)cc1,-5.15%
12,O=C(CCS(=O)(=O)c1ccccc1)Nc1nc2c(s1)CCCC2,-13%
13,COc1ccccc1/C=C1\CCCC2=C1Nc1nnnn1C2c1ccccc1OC (configuration not stated),-11.8%
14,O=C(O)c1cccc(COc2ccccc2Cl)c1,-6.88%
15,O=C(O)c1cccc(COc2ccc(CO)cc2Cl)c1,0.142%
16,CCN(CC)Cc1c(O)ccc2c1O/C(=C\C=C\c1ccccc1)C2=O,-1.45%

row,Compound,"activity change, negative = cytotoxicity"
1,Cc1ccc(-c2ccc(/C=C3\C(=O)ON=C3c3ccccc3)o2)c([N+](=O)[O-])c1,-4.13%
2,Cc1ccc(NC(=O)C2CCCN(S(=O)(=O)c3c(C)noc3C)C2)cc1 (configuration not stated),-0.872%
3,Cc1csc(=O)n1CCC(=O)N(C)Cc1c(F)cccc1Cl,-12.2%
4,CCn1cc(CNCc2cn(-c3ccccc3C)nc2-c2ccc(OC)c(F)c2)cn1,-7.23%
5,CCN(CC)S(=O)(=O)c1ccc(N2CCOCC2)c(NC(=O)c2nn(C(C)C)c(=O)c3ccccc23)c1,-1.72%
6,CCOC(=O)C1CCN(c2cc3c(cc2NC(=O)c2ccccc2Br)n(C)c(=O)n3C)CC1,-8.07%
7,CC[C@]12c3[nH]c4cc(CCC(=O)N(C)C)ccc4c3CCN1C(=O)[C@@H](CC(=O)NC/C=C(\C)CCC=C(C)C)C[C@@H]2C(=O)N1CCN(C(=O)c2ccco2)CC1,-14.9%
8,COc1ccc(-c2cc(C(F)(F)F)nc(S(=O)(=O)CCCC(=O)Nc3cccnc3Cl)n2)cc1OC,-38.1%
9,COc1ccc([C@H]2CC(=O)C=C(c3ccc4c(c3)OCO4)C2)cc1OC,5.26%
10,COc1cc(C(=O)OCC(=O)NC2CCCCCC2)ccc1OCC(C)C,-6.66%
11,CC(=O)OCC(=O)[C@@]1(O)CC[C@H]2[C@@H]3CCC4=CC(=O)CC[C@]4(C)[C@H]3C(=O)C[C@@]21C,-6.11%
12,COc1ccc(S(=O)(=O)N2CCOCC2)cc1NC(=O)COC(=O)CC1CC2CCC1C2 (configuration not stated),-3.39%
13,Nc1c(Br)cc2c(c1Br)C(O)c1ccccc1-2 (configuration not stated),6.05%
14,CN(C)c1ncnc2c1C(c1ccccc1)C(C)(C)O2 (configuration not stated),-2.79%
15,COc1ccc(OC)c(NC(=O)c2cc(-c3cc(F)ccc3OCC3CCCO3)n[nH]2)c1 (configuration not stated),-7.22%
16,COc1cc(OC)cc(C(=O)OCC(=O)Nc2ccc(F)cc2F)c1,-1.06%
